# High-throughput results deposited in PubChem by National Center for Advancing Translational Sciences (NCATS).
# This is a sample that favours compounds with a hit; in the whole collection about 2.2% have one here.
# uPA surface inh – inhibitors of cell surface uPA generation. cell surface uPA generation assay, qHTS. Potency, µM (doses to about 38.3 µM), inactives show at the highest dose activity change, negative = inhibition, usual class: inhibitors. hit rate 0.31% among 330,000; active = well fitted inhibition curve with a large enough effect; inconclusive = small, poorly fitted or top-dose-only effect; inactive = no such curve, though single readings can be large or run the other way; tested in mouse RAW 264.7 cells; note: potency is the fitted concentration of half-maximal effect; % is set by controls: 0 for no effect and ±100 for the full control effect; nearly all actives have a fitted effect of over 55% in size
# GLP-1R inv ag – acts as inverse agonist at human GLP-1 receptor | P43220 | HEK293 GLP-1R CRE-luciferase, luminescence, 24 h; GLP-1R form is constitutively active | Potency, µM (series often up to 38.3 µM), inactives show top-dose activity change, negative = inhibition, hits mostly inhibitors | hit rate 1.6% among 410,000; note: potency is the fitted concentration of half-maximal effect; % is set by controls: 0 for no effect and ±100 for the full control effect; nearly all actives have a fitted effect of over 55% in size
# Target sequence (P43220 whole entry, looked up): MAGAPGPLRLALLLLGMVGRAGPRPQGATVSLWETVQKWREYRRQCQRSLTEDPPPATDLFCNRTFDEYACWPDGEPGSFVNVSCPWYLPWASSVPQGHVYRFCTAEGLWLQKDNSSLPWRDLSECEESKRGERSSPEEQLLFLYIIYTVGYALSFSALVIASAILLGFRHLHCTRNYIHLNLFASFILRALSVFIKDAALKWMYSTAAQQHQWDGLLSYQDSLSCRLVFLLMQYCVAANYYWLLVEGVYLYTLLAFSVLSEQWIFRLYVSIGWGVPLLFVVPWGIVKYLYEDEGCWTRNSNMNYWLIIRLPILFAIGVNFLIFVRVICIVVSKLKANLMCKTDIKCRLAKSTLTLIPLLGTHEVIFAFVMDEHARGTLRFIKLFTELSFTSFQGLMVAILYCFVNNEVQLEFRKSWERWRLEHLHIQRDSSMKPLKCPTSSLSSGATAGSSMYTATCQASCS
#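 HEK293 cells stably co-expressing constitutively active GLP-1R and a cAMP-responsive luciferase reporter were seeded in DMEM with 10% Nu serum, given compounds after 12 h, and incubated 24 h at 37 deg C. Luminescence was then read.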
# MmCpn inh – inhibitors of Methanococcus maripaludis chaperonin TRiC (MmCpn); purified Mm-Cpn ATPase, ADP Transcreener TR-FRET; hit rate 0.031% among 330,000; Potency, µM (top dose mostly 76.9 µM), inactives show at the highest dose activity, negative = inhibition, actives largely listed as inhibitors; AID 504842; note: potency is the fitted concentration of half-maximal effect; % is set by controls: 0 for no effect and ±100 for the full control effect; nearly all actives have a fitted effect of over 80% in size
#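 25 nM Mm-CPN + cpd, 10 min 37°C; + 10 uM ATP, 30 min 37°C; buffer 30 mM Tris pH 7.4, 100 mM KCl, 5 mM MgCl2, 1 mM DTT; Transcreener ADP HTRF detection 30 min RT.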
# GLP1R cytotox – cytotoxicity in counter-screen for GLP-1R inverse agonists. HEK293 cAMP-luciferase reporter cells, luminescence, 24 h. Potency, µM (series often up to 38.3 µM), for inactives: top-dose activity change, negative = inhibition, usual class: inhibitors. hit rate 0.13% among 410,000. AID 624418;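 note: loss of luciferase light is scored as toxicity; potency is the fitted concentration of half-maximal effect; % is set by controls: 0 for no effect and ±100 for the full control effect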
#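 Luminescence readout: signal drop marks cytotoxicity. Plated cells grew 12 h at 37 °C, 5% CO2, received 23 nL compound for 24 h, then got luciferase reagent, read after 12 min at RT.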
# GLP1R ag – agonists of human GLP-1 receptor | HEK293 GLP-1R CRE-luciferase, luminescence, 4-6 h; cells express a hypersensitive GLP-1R form | hit rate 0.007% among 380,000 | Potency, µM (highest dose often 45.6 µM), without a hit: top-dose activation, most hits filed as activators | AID 624172; note: potency is the fitted concentration of half-maximal effect; % of control where 0% means no effect
# CCT modulator – changes cytosolic chaperonin activity. purified chaperonin ATPase assay, HTRF ADP detection, 30 min. activity change, % (no concentration beside the values), hits read low. hit rate 0.3% among 360,000. AID 651819; in the data active = activity change below about -30%; note: % is set by controls: 0 for no effect and ±100 for the full control effect
#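 We incubate TRiC, 40 or 20 nM final, with library compounds at 76 uM and 10 uM ATP for 30 min at 37 °C. ADP formed is detected with Transcreener HTRF reagents after 30 min at room temperature.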
# Numbers without * were called inactive; ? = inconclusive; · = no result shown; [ ] = dose if it differs, or a comment. Unless noted, calls come from the whole dose curve; as a rule, active = well fitted curve in the direction sought with a large enough effect; inconclusive = small, poorly fitted or top-dose-only effect, or another doubt; inactive = no such curve, though single readings can be large; an effect the other way counts as inactive or inconclusive.
SMILES,uPA surface inh,GLP-1R inv ag,MmCpn inh,GLP1R cytotox,GLP1R ag,CCT modulator
Cc1cc(C)cc(C(=O)NCCn2cc(SCC(=O)N3CCOCC3)c3ccccc32)c1,0%,-10%,2%,-6%,8%,-32*
Cc1cc(C)nc(/N=C(\N)Nc2ccc3c(c2)OCCO3)n1,?,?,1%,?,-3%,0
Cc1noc(NS(=O)(=O)c2ccc(NC(=O)c3ccc(Br)cc3)cc2)c1C,·,9%,·,8%,·,·
Cc1ccc(NC(=O)CSc2cn(CC(=O)N3CCOCC3)c3ccccc23)cc1Cl,·,-6%,·,2%,·,·
O=C(NCC(c1ccco1)N1CCc2ccccc21)c1ccc([N+](=O)[O-])cc1 (centres undefined),-28%,?,-3%,-5%,-9%,1
CCCN(C(=O)Cn1c(=O)oc2cc(Cl)ccc21)c1ccc(C(C)C)cc1,·,-17%,·,5%,·,·
CCOC(=O)c1sc(NC(=O)CC(C)c2ccccc2)nc1C (centres undefined),-13%,-16%,-1%,-14%,7%,-15
CCC(=O)NC(c1cccs1)c1cc(Cl)c2cccnc2c1O (centres undefined),7.1µM*,?,2%,-5%,-2%,-2
COc1cccc(CN(C)C(=O)c2ccccc2Sc2ccccc2C#N)c1OC,6%,8.9µM*,1%,-11%,12%,-1
COc1ccc(NC(=O)NNC(=O)COc2ccc(Cl)cc2C)cc1OC,-1%,-11%,-24%,7%,-22%,-1
O=C(c1cc2sccc2n1Cc1ccccc1)N1CCc2ccccc21,·,?,?,4%,-13%,0
CCCCNC(=O)C1(C)CCCCN1Cc1ccccc1-c1ccccc1 (centres undefined),·,2.5µM*,·,-7%,-5%,-2
COc1ccc(C2CC(O)(c3ccccc3)Oc3cc(OC)c(OC)c(OC)c32)cc1 (centres undefined),?,?,0%,-4%,16%,1
OC[C@@H]1CN(Cc2ccc(-c3ccccc3)cc2)C[C@H](n2cnc3c(Nc4ccccc4)ncnc32)O1,·,4.5µM*,·,-30%,-1%,-1
COc1ccccc1OCC(=O)Nc1c(C(=O)c2ccc(F)cc2)oc2ccccc12,·,4%,·,5%,-2%,·
COc1cccc(C(=O)Nc2nc3ccccc3[nH]2)c1,-15%,7.9µM*,1%,?,-21%,0
CCN1CCN(C(=O)c2cnn3c(C(F)F)cc(-c4ccc(C)cc4)nc23)CC1,-7%,?,1%,6%,9%,1
CCN(CC)C(=S)SCC(=O)NC12CC3CC(CC(C3)C1)C2,-1%,2.8µM*,0%,0%,18%,0
C#C[C@@]1(O)CC[C@@H]2[C@H]3CCC4=C/C(=N\O)CC[C@H]4[C@@H]3CC[C@]21CC,·,·,·,·,19%,·
COc1ccc(C(=O)NCC2(c3ccccc3)CCCC2)c(OC)c1,0%,3.2µM*,1%,4%,?,0
COc1cccc(OCC(O)CN2CCN(c3ccc(Cl)cc3)CC2)c1 (centres undefined),10%,10µM*,-3%,1%,-1%,-1
S=C(NC1CCCCC1)NN(c1ccccc1)c1ccccc1,-3%,10µM*,2%,?,-3%,0
Cc1ccc2nc(N(CCCN(C)C)C(=O)CCc3ccccc3)sc2c1,-18%,?,0%,?,9%,0
Cc1ccc(OCCCCCN2CCOCC2)cc1,1%,6%,0%,7%,1%,-1
Cc1cc(N2CCN(C)CC2)nc2ccc(NC(=S)NCCN3CCc4ccccc4C3)cc12,?,?,-3%,-17%,21%,0
SMILES,uPA surface inh,GLP-1R inv ag,MmCpn inh,GLP1R cytotox,GLP1R ag,CCT modulator
CCC(=O)C(Cc1ccccc1)(Cc1ccccc1)CC(C)N(C)C (centres undefined),·,·,·,·,6%[96 µM],·
CCc1ccc(NC(=O)CN2C(=O)C(c3ccc(C)cc3)=NC23CCCCC3)cc1,·,11µM*,·,0%,·,·
CCc1ccc(NC(=O)NCC2CCN(Cc3cccc(Cl)c3)CC2)cc1,-27%,13µM*,1%,-18%,-8%,-4
CCN1CCN(c2ccc(NC(=O)c3ccc4c(c3)OCCO4)cc2C)CC1,-8%,6.3µM*,-3%,-5%,7%,-1
CCOC(=O)c1cccnc1SCC(=O)N(CC)c1cccc(C)c1,·,?,0%,1%,22%,0
O=C(NCc1ccccc1)c1cccc(COc2ccc3c(c2)CCC3)c1,0%,4.5µM*,3%,-5%,-2%,-2
Cc1ccc(NC(=O)CN2C=NS(=O)(=O)c3ccccc32)cc1,·,3%,·,-3%,·,·
CCCn1c(CNC(=O)c2ccccc2)nc2ccccc21,-7%,-4%,-2%,-6%,-5%,-1
COc1ccccc1NS(=O)(=O)c1ccc(C)c(NC(=O)NC2CCCCC2)c1,-5%,11µM*,2%,-8%,5%,-1
Cc1ccc(S(=O)(=O)n2cc(C=O)c3ccccc32)cc1,-1%,?,2%,-17%,10%,-2
COc1ccc(-n2sc3ccc(F)cc3c2=O)cc1,10µM*,?,-7%,0%,-3%,-1
Cc1ccccc1NS(=O)(=O)c1cc(C(=O)NCCC2=CCCCC2)ccc1C,-4%,11µM*,1%,?,4%,2
CCCNS(=O)(=O)c1ccc(CCC(=O)Nc2cc(Cl)ccc2Oc2ccccc2)cc1,-18%,?,1%,-12%,-5%,-1
Cc1c(C(=O)N2CCCCC2)oc2ccc(S(=O)(=O)N3CC(C)CC(C)C3)cc12 (centres undefined),-9%,8.9µM*,2%,-17%,1%,1
CCOC(=O)C(C)N1C(=O)S/C(=C/c2cc(C)n(-c3ccncc3)c2C)C1=O (centres undefined),-10%,?,-1%,-23%,7%,1
Cc1c(C(=O)Nc2nc3ccccc3[nH]2)oc2c(Cl)cccc12,-11%,?,0%,-27%,15%,-30*
CCOC(=O)c1c(C)c(-c2ccccc2)n(CC(=O)NC2CCCCCC2)c1C,·,2%,·,1%,0%,·
COc1ccccc1-c1nc2c(c(SCC(=O)Nc3ccc(C)c(C)c3)n1)Cc1c(CO)cnc(C)c1O2,·,8%,·,-7%,·,·
O=C(Nc1ccc2c(c1)OCCO2)c1cccc(Cl)c1Cl,-29%,11µM*,4%,-12%,-2%,-2
COc1ccc(NC(=O)Cn2c(=O)n(CCc3ccccc3)c(=O)c3sc4ccccc4c32)cc1,·,16%,·,1%,1%,·
